Results: PubChem BioAssay (NCATS)
Results filed as inconclusive are left out. Active and inactive are the calls of the source. Unless noted, the call rests on the fitted dose curve.

What was measured:
[1] = target: Glucocorticoid receptor (Homo sapiens) (UniProt P04150); assay: qHTS assay for small molecule agonists of glucocorticoid receptor signaling (AID 588532; active means well fitted curve in the direction sought with a large enough effect in the signal ratio, with a control signal flat; the % refers to the signal ratio;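 further: 100% = dexamethasone at 0.1 µM and 0% = DMSO only wells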); conditions: HeLa MMTV-bla, beta-lactamase ratio, agonist, 18 h; activation: stronger effect = higher value, percent of dexamethasone control, DMSO zero
Glucocorticoid receptor (Homo sapiens), sequence (P04150 whole entry, looked up): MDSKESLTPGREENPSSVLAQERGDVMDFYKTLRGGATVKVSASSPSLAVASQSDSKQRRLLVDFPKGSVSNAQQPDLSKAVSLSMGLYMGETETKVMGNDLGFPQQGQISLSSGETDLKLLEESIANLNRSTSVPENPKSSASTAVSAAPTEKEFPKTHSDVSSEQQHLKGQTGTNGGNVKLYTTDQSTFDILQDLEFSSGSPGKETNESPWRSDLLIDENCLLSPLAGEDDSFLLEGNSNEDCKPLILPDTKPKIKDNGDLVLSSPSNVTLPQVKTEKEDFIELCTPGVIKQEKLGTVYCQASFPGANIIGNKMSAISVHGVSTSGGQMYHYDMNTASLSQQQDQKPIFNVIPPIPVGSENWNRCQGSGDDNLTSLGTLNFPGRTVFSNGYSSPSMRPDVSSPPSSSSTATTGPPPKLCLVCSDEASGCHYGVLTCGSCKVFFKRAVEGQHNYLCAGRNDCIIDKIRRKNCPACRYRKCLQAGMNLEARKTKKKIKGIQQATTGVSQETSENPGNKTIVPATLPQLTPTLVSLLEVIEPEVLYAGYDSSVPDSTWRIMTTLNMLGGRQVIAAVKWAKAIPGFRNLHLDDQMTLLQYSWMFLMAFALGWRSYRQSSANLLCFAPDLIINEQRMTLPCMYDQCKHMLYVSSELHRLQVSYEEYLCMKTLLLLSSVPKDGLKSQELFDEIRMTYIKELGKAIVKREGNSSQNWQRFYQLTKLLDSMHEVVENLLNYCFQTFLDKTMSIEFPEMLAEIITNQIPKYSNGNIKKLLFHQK
In short: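 HeLa GRE-bla reporter cells; 18 h compound exposure at 37 C; 2 h CCF4 loading at room temperature; fluorescence at 460 and 530 nm; EC50 by Hill equation.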

[2] = target: Vitamin D3 receptor (Homo sapiens) (UniProt P11473); assay: qHTS assay for small molecule antagonists of vitamin D receptor signaling (AID 588541);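 further: receptor activated by calcitriol during compound treatment; series mostly up to about 77 µM; on the % scale 0 is the no-effect control and ±100 the full control effect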
Vitamin D3 receptor (Homo sapiens), sequence (P11473 whole entry, looked up): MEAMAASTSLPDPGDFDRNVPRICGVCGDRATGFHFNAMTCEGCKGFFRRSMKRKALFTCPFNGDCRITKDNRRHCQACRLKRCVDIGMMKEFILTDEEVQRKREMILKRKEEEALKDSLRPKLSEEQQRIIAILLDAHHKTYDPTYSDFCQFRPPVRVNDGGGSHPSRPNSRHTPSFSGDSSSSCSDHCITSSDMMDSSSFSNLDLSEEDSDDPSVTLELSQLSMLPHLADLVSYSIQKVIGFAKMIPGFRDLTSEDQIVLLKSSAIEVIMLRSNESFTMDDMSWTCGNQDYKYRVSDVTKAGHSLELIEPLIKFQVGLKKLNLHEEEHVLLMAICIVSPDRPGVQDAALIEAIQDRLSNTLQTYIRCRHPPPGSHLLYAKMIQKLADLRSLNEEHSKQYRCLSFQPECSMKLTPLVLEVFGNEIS
In short: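 VDR-UAS-bla HEK293T cells in 2% charcoal-stripped FBS were stimulated with 1-alpha,25-dihydroxyvitamin D3 (3 nM final) plus compound for 16 h at 37 C. The beta-lactamase CCF4 readout was normalized to 50 nM agonist and DMSO, and Hill fits gave IC50.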

[3] = target: Vitamin D3 receptor (Homo sapiens) (UniProt P11473); assay: qHTS assay for small molecule agonists of vitamin D receptor signaling (AID 588543);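 further: 0% = DMSO basal and 100% = reference agonist control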
In short: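 qHTS in agonist mode: compound titrations stimulate a VDR-driven β-lactamase reporter in HEK293T cells over 16 h at 37 °C. Response normalized to 50 nM 1α,25-dihydroxyvitamin D3 = 100%, DMSO = 0%; Hill fitting gives EC50 and maximal response.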

[4] = qHTS assay for small molecule agonists of the antioxidant response element (ARE) signaling pathway measured by Nrf2-dependant transcriptional activity - cell viability counter screen (AID 720653; active means well fitted curve in the direction sought with a large enough effect in the repeat runs; an effect the other way counts as inactive or inconclusive; further: on the % scale 0 is the no-effect control and ±100 the full control effect); conditions: ARE-bla HepG2 viability, CellTiter-Glo ATP luminescence, 16 h; max response: stronger effect = lower value
In short: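 ARE-bla HepG2 cells treated with compounds for 16 h at 37C; this counter screen measures viability as intracellular ATP by CellTiter-Glo luminescence after 30 min at room temperature.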

[5] = qHTS assay for cell viability of the p53RE-bla HCT-116 cell line (AID 743292; active means well fitted curve in the direction sought with a large enough effect; an effect the other way counts as inactive or inconclusive; further: nearly all actives have a fitted effect of over 55% in size; further: potency means the concentration at half of the fitted maximal effect)
In short: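 Compound-exposed HCT-116 (p53RE-bla) cells, 4,000 per well, were kept 16 h at 37 C following a 5 h preincubation. Cell number was estimated from total ATP by CellTiter-Glo luminescence read after 30 min at room temperature.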

[6] = target: Peroxisome proliferator-activated receptor delta (Homo sapiens) (UniProt Q03181); assay: qHTS assay for small molecule agonists of peroxisome proliferator-activated receptor delta signaling (AID 588534);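 further: 0% = DMSO basal wells and 100% = positive control agonist at 10 µM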
Peroxisome proliferator-activated receptor delta (Homo sapiens), sequence (Q03181 whole entry, looked up): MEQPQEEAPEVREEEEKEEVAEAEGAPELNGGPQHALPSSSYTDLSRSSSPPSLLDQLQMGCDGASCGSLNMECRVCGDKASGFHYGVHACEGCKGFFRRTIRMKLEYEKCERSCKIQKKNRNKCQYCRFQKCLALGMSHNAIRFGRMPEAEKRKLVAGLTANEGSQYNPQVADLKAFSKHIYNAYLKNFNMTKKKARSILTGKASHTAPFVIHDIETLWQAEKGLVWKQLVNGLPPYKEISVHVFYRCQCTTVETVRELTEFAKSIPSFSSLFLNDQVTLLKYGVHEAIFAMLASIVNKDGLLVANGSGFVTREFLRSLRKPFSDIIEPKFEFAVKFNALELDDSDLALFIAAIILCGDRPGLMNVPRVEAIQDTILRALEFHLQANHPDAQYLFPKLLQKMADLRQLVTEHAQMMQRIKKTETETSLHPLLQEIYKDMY
In short: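 Titration series tested in agonist mode on beta-lactamase reporter cells; 18 hrs at 37 C after a 5 hr pre-incubation. Readout: CCF4 fluorescence, 2 hrs RT. Hill equation gives EC50 and maximal response.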

[7] = target: Thyroid hormone receptor beta (Homo sapiens) (UniProt P10828); assay: qHTS assay for small molecule agonists of thyroid hormone receptor beta signaling (AID 588545);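 further: 0% = DMSO only and 100% = 10 nM T3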
Thyroid hormone receptor beta (Homo sapiens), sequence (P10828 whole entry, looked up): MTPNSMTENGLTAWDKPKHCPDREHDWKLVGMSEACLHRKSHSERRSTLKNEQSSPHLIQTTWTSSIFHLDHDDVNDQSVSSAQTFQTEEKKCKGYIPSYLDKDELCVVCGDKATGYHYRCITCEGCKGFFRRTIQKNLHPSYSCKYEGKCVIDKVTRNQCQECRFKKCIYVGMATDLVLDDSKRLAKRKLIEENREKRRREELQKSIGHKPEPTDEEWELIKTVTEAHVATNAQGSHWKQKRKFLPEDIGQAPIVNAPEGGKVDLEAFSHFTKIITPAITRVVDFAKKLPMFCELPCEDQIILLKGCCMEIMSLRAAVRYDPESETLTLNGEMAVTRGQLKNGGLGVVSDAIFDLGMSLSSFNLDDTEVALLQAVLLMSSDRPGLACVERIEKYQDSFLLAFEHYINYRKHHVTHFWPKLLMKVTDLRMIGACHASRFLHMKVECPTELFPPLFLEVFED
In short: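 Efficacy and EC50 values derive from Hill fits of qHTS titration data, normalized to 10 nM T3 and DMSO-only wells. HEK 293 reporter cells were stimulated for 18 hrs at 37 C, with beta-lactamase activity measured by CCF4 fluorescence.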

[8] = target: Thyroid hormone receptor beta (Homo sapiens) (UniProt P10828); assay: qHTS assay for small molecule antagonists of thyroid hormone receptor beta signaling (AID 588547; active means well fitted inhibition curve with a large enough effect in the signal ratio, with a control signal flat, not every such curve was filed as active; the % refers to the signal ratio;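 further: cells stimulated with 0.4 nM T3 agonist during compound exposure; series mostly up to about 77 µM; on the % scale 0 is the no-effect control and ±100 the full control effect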); conditions: TR-UAS-bla HEK293, beta-lactamase ratio, antagonist mode, 18 h
In short: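 TR-UAS-bla GripTite HEK293 cells in 2% charcoal/dextran FBS medium; compounds 0.59 nM to 92 uM with T3 at 0.4nM final, 18 h at 37 C. Beta-lactamase read by CCF4 fluorescence (460/530 nm); Hill fits gave IC50 and efficacy.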

[9] = qHTS assay for small molecule activators of the p53 signaling pathway (AID 651743; active means well fitted activation curve with a large enough effect in the signal ratio, not every such curve was filed as active; the % refers to the signal ratio; further: series mostly up to about 92 µM; % of control where 0% means no effect); conditions: HCT-116 p53RE-bla, beta-lactamase FRET ratio, 16 h; activation: stronger effect = higher value
In short: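 Reporter: beta-lactamase driven by p53 response elements, stably integrated in HCT-116 cells. Cells seeded at 4,000/well, 5 h preincubation, compound (DMSO) 16 h at 37 C; B/G FRET substrate 2 h RT; fluorescence intensity read.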

[10] = target: Peroxisome proliferator-activated receptor alpha (Homo sapiens) (UniProt Q07869); assay: qHTS assay for small molecule agonists of the peroxisome proliferator-activated receptor alpha (PPARalpha) signaling pathway (AID 651778; active means well fitted curve in the direction sought with a large enough effect; an effect the other way counts as inactive or inconclusive; further: % of control where 0% means no effect); conditions: PathHunter PPARalpha complementation, chemiluminescence, 6 h; max response: stronger effect = higher value
Peroxisome proliferator-activated receptor alpha (Homo sapiens), sequence (Q07869 whole entry, looked up, the tested form may be a part): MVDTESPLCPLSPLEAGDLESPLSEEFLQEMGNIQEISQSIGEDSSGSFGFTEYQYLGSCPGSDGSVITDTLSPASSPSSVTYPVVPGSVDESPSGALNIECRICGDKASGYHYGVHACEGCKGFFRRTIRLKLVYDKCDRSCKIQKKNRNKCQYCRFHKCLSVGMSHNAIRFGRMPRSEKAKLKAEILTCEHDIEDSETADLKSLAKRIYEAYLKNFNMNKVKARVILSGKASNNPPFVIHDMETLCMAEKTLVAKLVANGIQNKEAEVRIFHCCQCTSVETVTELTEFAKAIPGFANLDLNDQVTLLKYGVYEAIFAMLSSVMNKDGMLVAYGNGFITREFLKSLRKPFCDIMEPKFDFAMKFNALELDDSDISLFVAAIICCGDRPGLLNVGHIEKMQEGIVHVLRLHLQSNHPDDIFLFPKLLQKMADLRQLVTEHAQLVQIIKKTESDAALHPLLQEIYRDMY
In short: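 Enzyme-fragment complementation assay in which ligand-bound PPARalpha translocates and forms an active enzyme that generates chemiluminescence. Cells were plated overnight, exposed to compound for 6 hr at 37 C, and then given detection reagent for 60 min at room temperature.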

[11] = qHTS assay for cell viability of HEK293 cells (AID 743288; active means well fitted curve in the direction sought with a large enough effect; an effect the other way counts as inactive or inconclusive; further: on the % scale 0 is the no-effect control and ±100 the full control effect; nearly all actives have a fitted effect of over 50% in size); conditions: ATP luminescence (CellTiter-Glo), 18 h; max response: stronger effect = lower value
In short: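 Quantitative high-throughput screen: compounds were pinned onto parental HEK293 cells (2,000 per well) after a minimum 5 h settling at 37 C, incubated 18 h at 37 C, and intracellular ATP measured by luciferase luminescence.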

[12] = target: Nuclear receptor subfamily 1 group I member 2 (Rattus norvegicus) (UniProt Q9R1A7); assay: qHTS assay for small molecule activators of the rat pregnane X receptor (rPXR) signaling pathway (AID 651751; call rule not given here; further: 0% is about no effect); conditions: rPXR reporter cells, luciferase (One-Glo), 24 h
Nuclear receptor subfamily 1 group I member 2 (Rattus norvegicus), sequence (Q9R1A7 whole entry, looked up): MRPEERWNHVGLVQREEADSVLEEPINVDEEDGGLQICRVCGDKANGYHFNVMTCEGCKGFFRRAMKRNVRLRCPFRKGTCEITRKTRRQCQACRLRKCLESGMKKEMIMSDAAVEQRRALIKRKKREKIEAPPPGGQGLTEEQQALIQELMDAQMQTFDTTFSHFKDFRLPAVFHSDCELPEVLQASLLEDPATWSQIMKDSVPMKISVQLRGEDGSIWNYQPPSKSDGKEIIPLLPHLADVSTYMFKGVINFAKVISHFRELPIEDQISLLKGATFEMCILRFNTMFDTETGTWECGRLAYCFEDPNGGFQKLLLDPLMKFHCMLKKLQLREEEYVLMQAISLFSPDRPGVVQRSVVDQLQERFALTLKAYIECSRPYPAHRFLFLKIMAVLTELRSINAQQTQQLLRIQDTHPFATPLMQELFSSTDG

[13] = qHTS assay for environmental chemicals that activate the Aryl hydrocarbon Receptor (AhR) signaling pathway (AID 651777; active means well fitted curve in the direction sought with a large enough effect; an effect the other way counts as inactive or inconclusive; further: nearly all actives have a fitted effect of over 15% in size; further: potency means the concentration at half of the fitted maximal effect; on activation: % of control where 0% means no effect); conditions: 1A2-DRE human hepatoma cells, luciferase, 24 h; activation: stronger effect = higher value
In short: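 Concentration–response screening used 1,200 1A2-DRE cells per well, 24 hr compound exposure (37 C, 5% CO2), and One-Glo luminescence as the AhR-driven CYP1A2 reporter signal.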

[14] = qHTS assay for small molecule agonists of the antioxidant response element (ARE) signaling pathway measured by Nrf2-dependant transcriptional activity (AID 720636; active means well fitted curve in the direction sought with a large enough effect in the repeat runs; an effect the other way counts as inactive or inconclusive;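 further: HepG2 cells with an ARE-driven luciferase reporter; % of control where 0% means no effect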)
In short: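 Attachment 6 hr at 37 C, then compound versus DMSO vehicle for 16 hr in ARE-luc HepG2 cells (1% dialyzed FBS); luminescence recorded 30 min after ONE-Glo addition at room temperature.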

[15] = target: Glucocorticoid receptor (Homo sapiens) (UniProt P04150); assay: qHTS assay for small molecule antagonists of glucocorticoid receptor signaling (AID 588533; active means well fitted inhibition curve with a large enough effect in the signal ratio, with a control signal flat, not every such curve was filed as active; the % refers to the signal ratio; further: on the % scale 0 is the no-effect control and ±100 the full control effect)
In short: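 Antagonist-mode qHTS: compound titrations added to GRE-bla HeLa cells, then dexamethasone 2 nM final; 18 h, 37 C. CCF4 FRET fluorescence normalized to dexamethasone and DMSO; IC50 from Hill fit.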

[16] = qHTS assay for small molecule antagonists of peroxisome proliferator-activated receptor delta signaling (AID 588535); conditions: HEK293T PPARd-UAS-bla, beta-lactamase FRET ratio, 18 h; 460 nm channel;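 further: cells co-treated with a PPAR-delta agonist as stimulator during compound exposure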
In short: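 Beta-lactamase reporter read-out (405 nm excitation, 460/530 nm emission) after CCF4 loading for 2 hrs at RT. HEK293T PPAR-delta-UAS-bla cells, 2% charcoal/dextran FBS, compounds for 18 hrs at 37 C. Hill fit gave IC50 and efficacy.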

[17] = qHTS assay for small molecule antagonists of retinoid X receptor alpha signaling (AID 588546; active means well fitted inhibition curve with a large enough effect in the signal ratio, with a control signal flat, not every such curve was filed as active; the % refers to the signal ratio); conditions: HEK293T RXRa-UAS-bla, beta-lactamase ratio, antagonist mode; measured here: W530 green channel, cytotoxicity proxy
In short: (§1)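 Beta-lactamase reporter inhibition, read as CCF4 fluorescence ratio (ex 405, em 460/530 nm) after 2 h at RT. HEK293T UAS-bla cells, 2500/well, were stimulated with 9-cis-RA at 500 or 100 nM final alongside test compound for 18 h at 37 C.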

[18] = target: Retinoic acid receptor RXR-alpha (Homo sapiens) (UniProt P19793); assay: as above; conditions: HEK293T RXRa-UAS-bla, beta-lactamase ratio, antagonist mode
Retinoic acid receptor RXR-alpha (Homo sapiens), sequence (P19793 whole entry, looked up): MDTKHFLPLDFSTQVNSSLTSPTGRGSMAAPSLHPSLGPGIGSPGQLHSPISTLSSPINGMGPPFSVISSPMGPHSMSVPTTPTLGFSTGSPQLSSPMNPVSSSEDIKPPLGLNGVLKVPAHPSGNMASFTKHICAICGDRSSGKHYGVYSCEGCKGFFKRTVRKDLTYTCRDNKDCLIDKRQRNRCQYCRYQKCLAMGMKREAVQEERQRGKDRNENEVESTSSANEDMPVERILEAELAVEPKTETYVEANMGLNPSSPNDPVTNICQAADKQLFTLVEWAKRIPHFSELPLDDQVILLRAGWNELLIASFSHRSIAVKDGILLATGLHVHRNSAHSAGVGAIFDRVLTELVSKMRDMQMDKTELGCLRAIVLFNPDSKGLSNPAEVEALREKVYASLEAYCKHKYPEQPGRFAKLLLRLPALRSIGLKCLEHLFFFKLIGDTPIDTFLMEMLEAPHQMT
In short: as §1

[19] = qHTS assay for small molecule activators of the nuclear factor-kappa B (NF-kB) signaling pathway (AID 651749; active means well fitted activation curve with a large enough effect in the signal ratio; the % refers to the signal ratio; further: series mostly up to about 77 µM; % of control where 0% means no effect); conditions: NF-kB-bla ME-180 cells, beta-lactamase FRET ratio, 16 h; activation: stronger effect = higher value
In short: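 NF-kB-bla ME-180 cells, 2,000/well; 23 nL compound or DMSO pinned; 16 hr, 37C/5% CO2; beta-lactamase FRET read-out.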

[20] = target: Retinoic acid receptor RXR-alpha (Homo sapiens) (UniProt P19793); assay: qHTS assay for small molecule agonists of retinoid X receptor alpha signaling (AID 588544);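 further: 0% = DMSO basal wells and 100% = reference agonist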

ClC1=C(Cl)[C@@]2(Cl)[C@H]3C[C@@H](Cl)[C@H](Cl)[C@H]3[C@@]1(Cl)C2(Cl)Cl
active: Potency [5] 50.1 µM
inactive: activation [1] -9.73% | Potency [2] | outcome [3] | max response [4] -24.7%

O=C(Nc1ccccc1)Nc1ccnc(Cl)c1
inactive: activation [1] -0.972% | outcome [6] | Potency [2] | outcome [3] | Potency [7] | activity change % (negative = inhibition) [8] 16% | activation [9] 4.1% | max response [10] -0.317% | max response [4] -3.22% | max response [11] -3.84% | Potency [5] | max response [12] 9.67%

CC(C)OC(=O)C(O)(c1ccc(Br)cc1)c1ccc(Br)cc1
inactive: activation [1] -15% | Potency [2] | outcome [3] | activation [13] 8.09% | Potency [14] | max response [4] -7.97% | max response [11] -24.4%
active: Potency [5] 70.8 µM

CCCOc1nn(C(=O)NS(=O)(=O)c2ccccc2C(=O)OC)c(=O)n1C
-18%: max response [17]
41%: max response [16]
inactive: activation [1] -2.11% | Potency [15] | outcome [6] | Potency [2] | outcome [3] | Potency [7] | max response [18] -2.92% | activity change % (negative = inhibition) [8] 10.6% | activation [9] 0.234% | activation [19] -2.67% | activation [13] 0.148% | max response [10] 0.0457% | Potency [14] | max response [4] -11.6% | max response [11] -4.57% | Potency [5] | max response [12] 4.67%

COc1ccc(/C(=C/C(=O)N2CCOCC2)c2ccc(Cl)cc2)cc1OC
inactive: Potency [15] | Potency [2] | Potency [20] | Potency [7] | max response [18] -50.8% | activation [9] -3.46% | activation [19] -1.84% | activation [13] -0.517% | max response [10] 0.316% | Potency [14] | max response [4] -2.69% | max response [11] -14.1% | Potency [5] | max response [12] 8.84%
24.3%: max response [17]

CON(C)C(=O)Nc1ccc(Cl)c(Cl)c1
active: Potency [13] 35.5 µM
inactive: activation [1] -2.11% | Potency [15] | outcome [6] | Potency [2] | Potency [20] | Potency [7] | max response [18] -0.419% | activation [9] 0.565% | activation [19] -2.01% | max response [10] -1.01% | max response [4] -26.6% | max response [11] -2.77%
-15.9%: max response [17]

ClC1=C(Cl)C2(Cl)C3C4OC4C(Cl)C3C1(Cl)C2(Cl)Cl (stereo not drawn)
inactive: Potency [15] | outcome [6] | Potency [2] | Potency [20] | Potency [7] | activity change % (negative = inhibition) [8] 16.3% | activation [19] 4.48% | activation [13] -0.371% | Potency [14] | max response [4] 0.273% | max response [11] -17.2% | Potency [5]
-5.72%: max response [16]
-11.3%: max response [17]

CC1(C)CCC(Cc2ccc(Cl)cc2)C1(O)Cn1cncn1 (stereo not drawn)
inactive: outcome [6] | Potency [2] | outcome [3] | Potency [20] | Potency [7] | max response [18] -14.3% | activation [19] -0.913% | activation [13] -1.24% | max response [10] -1.67% | Potency [14] | max response [4] -10.5% | max response [11] -17.8% | Potency [5]
-14.2%: max response [17]

CN/C(=N\[N+](=O)[O-])NCc1cnc(Cl)s1
inactive: Potency [2] | outcome [3] | Potency [20] | Potency [7] | max response [18] -1.36% | activity change % (negative = inhibition) [8] -15.1% | activation [13] 1.58% | max response [10] -0.992% | Potency [14] | max response [4] 0.65% | max response [11] -4.28% | Potency [5] | max response [12] 6.52%
-9.8%: max response [17]

Cn1c(-c2ccccc2)cc(-c2ccccc2)[n+]1C
17.2%: max response [17]
inactive: activation [1] -9.09% | outcome [6] | Potency [2] | outcome [3] | Potency [20] | max response [18] -10.3% | activation [13] -2.45% | max response [10] -0.162% | Potency [14] | max response [4] -21.3% | max response [11] 5.36% | max response [12] -12.3%

CCC(C)(C)c1cc(-n2nc3ccccc3n2)c(O)c(C(C)(C)CC)c1
-9.56%: max response [16]
inactive: Potency [15] | outcome [6] | Potency [2] | outcome [3] | Potency [20] | Potency [7] | max response [18] 11.8% | activity change % (negative = inhibition) [8] 12% | activation [19] -0.182% | activation [13] 0.0202% | max response [10] 0.0334% | max response [11] -9.99% | Potency [5] | max response [12] -0.463%
-14%: max response [17]

O=C(NC(=O)c1c(F)cccc1F)Nc1cc(Cl)c(OC(F)(F)C(F)C(F)(F)F)c(Cl)c1F (stereo not drawn)
-6.84%: max response [17]
39.8%: max response [16]
inactive: outcome [6] | outcome [3] | Potency [20] | Potency [7] | max response [18] 4.34% | activity change % (negative = inhibition) [8] 12.6% | activation [9] 2.49% | activation [13] 6.63% | max response [10] 6.43% | max response [4] -22% | max response [11] -24.3% | Potency [5] | max response [12] 9.17%

CC1(C)CON(Cc2ccccc2Cl)C1=O
inactive: outcome [6] | Potency [2] | Potency [20] | Potency [7] | max response [18] -4.63% | activity change % (negative = inhibition) [8] 0.368% | activation [9] -1.76% | activation [19] 0.414% | activation [13] 5.31% | max response [10] 0.0347% | max response [4] -9.67% | max response [11] -8.49% | Potency [5] | max response [12] 13.2%
23.3%: max response [16]
-9.42%: max response [17]

CCOP(=S)(OCC)SCCl
inactive: activation [1] 12.1% | Potency [15] | Potency [2] | outcome [3] | activity change % (negative = inhibition) [8] -1.44% | activation [19] -1.72% | activation [13] 0.0178% | max response [10] -3.54% | Potency [14] | max response [4] -13.5% | max response [11] -19.2% | Potency [5] | max response [12] -4.02%
